Legend:
Assay in all cases: PBM binding z-score (relative to random genomic background probes); higher = stronger binding; sequences stand for … in GC…GCGATTGACAGCGTAGAATGAAGG
[1] = test system: FXR:RXRa (NR concentration 270 nM, RXRa partner concentration 90 nM)
Summary of the method: (§1)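 Ligand-free nuclear receptor dimers were bound for 1 h to custom Agilent 4×180K protein-binding microarrays. Detection used antibodies against each partner (one per run). Binding z-scores rest on regression-normalized fluorescence, with random background probes as the reference.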

[2] = test system: LXRa:RXRa (NR concentration 270 nM, RXRa partner concentration 90 nM)
Summary of the method: as §1

[3] = test system: LXRa homodimer (NR concentration 270 nM)
Summary of the method: as §1

[4] = test system: LXRb:RXRa (NR concentration 270 nM, RXRa partner concentration 90 nM)
Summary of the method: as §1

[5] = test system: LXRb homodimer (NR concentration 270 nM)
Summary of the method: as §1

[6] = test system: PPARa:RXRa (NR concentration 270 nM, RXRa partner concentration 90 nM)
Summary of the method: as §1

[7] = test system: PPARg:RXRa (NR concentration 180 nM, RXRa partner concentration 90 nM)
Summary of the method: as §1

[8] = test system: PPARg:RXRa 270nM:90nM, anti-RXR (NR concentration 270 nM, RXRa partner concentration 90 nM)
Summary of the method: as §1

[9] = test system: PPARg:RXRa 30nM:10nM, anti-RXR (NR concentration 30 nM, RXRa partner concentration 10 nM)
Summary of the method: as §1

[10] = test system: PPARg:RXRa 90nM:30nM, anti-RXR (NR concentration 90 nM, RXRa partner concentration 30 nM)
Summary of the method: as §1

[11] = test system: PPARg:RXRa DBDmut IVT, anti-RXR (DBD mutation: RXRa K156A/R161A, NR concentration 270 nM, RXRa partner concentration 90 nM)
Summary of the method: as §1

[12] = test system: PPARg:RXRa IVT, anti-PPARg (NR concentration 270 nM, RXRa partner concentration 90 nM)
Summary of the method: as §1

[13] = test system: PPARg DBDmut:RXRa IVT, anti-PPARg (DBD mutation: PPARg1 K132A/R137A, NR concentration 270 nM, RXRa partner concentration 90 nM)
Summary of the method: as §1

[14] = test system: PPARg DBDmut IVT, anti-PPARg (DBD mutation: PPARg1 K132A/R137A, NR concentration 270 nM)
Summary of the method: as §1

[15] = test system: PPARg homodimer (NR concentration 180 nM)
Summary of the method: as §1

[16] = test system: PXR:RXRa (NR concentration 270 nM, RXRa partner concentration 90 nM)
Summary of the method: as §1

[17] = test system: PXR homodimer (NR concentration 270 nM)
Summary of the method: as §1

[18] = test system: RARa:RXR (NR concentration 270 nM, RXRa partner concentration 90 nM)
Summary of the method: as §1

[19] = test system: RARa homodimer (NR concentration 270 nM)
Summary of the method: as §1

[20] = test system: RARb:RXRa (NR concentration 270 nM, RXRa partner concentration 90 nM)
Summary of the method: as §1

Sequence | PBM binding z-score [1] | PBM binding z-score [2] | PBM binding z-score [3] | PBM binding z-score [4] | PBM binding z-score [5] | PBM binding z-score [6] | PBM binding z-score [7] | PBM binding z-score [8] | PBM binding z-score [9] | PBM binding z-score [10] | PBM binding z-score [11] | PBM binding z-score [12] | PBM binding z-score [13] | PBM binding z-score [14] | PBM binding z-score [15] | PBM binding z-score [16] | PBM binding z-score [17] | PBM binding z-score [18] | PBM binding z-score [19] | PBM binding z-score [20]
TAGCCTAGGGCAGATCGGGCCAGTATACGCTATA | -0.551 | -0.549 | -0.559 | -0.757 | -1.16 | -0.359 | 0.168 | -0.585 | -0.695 | -0.348 | -0.53 | -0.145 | -0.91 | -1.38 | -0.781 | -0.394 | -0.7 | 0.406 | -1.26 | 0.79
TCATATAGGTAAAACAGGTGAAAGTCGGCATCTA | 1.42 | 1.1 | 0.257 | 1.01 | 0.235 | 1.82 | 1.12 | 2.64 | 4.06 | 3.67 | 3.88 | 2.77 | 0.289 | 1.07 | 1.06 | 0.972 | 0.0725 | 1.62 | 1.05 | 0.579
AGTCAAAGTTCACTAGGTATCGTAAGATTCAGCT | 4.92 | 5.04 | 3.27 | 2.98 | 1.09 | 4.19 | 6.03 | 5.82 | 2.96 | 5.12 | 1.2 | 3.6 | 1.14 | 1.1 | 2.46 | 4.04 | 3.44 | 2.8 | 1.06 | 4.7
ACAGACAGGTGAGTGAAGGTACCTCAGCTGGACG | -0.587 | -0.527 | -0.687 | -0.78 | -0.777 | -0.49 | 0.476 | -0.227 | -0.761 | -0.682 | 0.368 | 0.143 | -0.279 | -0.459 | -0.919 | -0.854 | -0.592 | -0.657 | -1.02 | 0.213
TCTTGTAGATCAGCAGGTTACGAAAGCTGGCCAA | 0.0711 | -0.119 | -0.159 | 0.185 | -0.369 | 0.613 | -0.304 | 1.48 | 2.34 | 1.87 | 1.6 | 0.645 | -0.743 | -0.301 | -0.303 | -0.0656 | -0.456 | 0.298 | -0.436 | 0.143
CCTACTGGGCCACGAAAGGACATTGATTCAGTGA | 0.276 | 0.0312 | 0.0181 | -0.441 | -0.67 | 0.738 | 1.63 | 1.22 | -0.124 | 0.606 | 4.98 | 5.21 | 0.3 | -0.299 | 0.467 | -0.024 | -0.134 | 0.342 | 0.45 | 1.11
CCTACTGGGCCACGAAAGGTCAGTGATTCAGTGA | 1.7 | 3.12 | 1.41 | 2.24 | -0.661 | 3.53 | 3.77 | 3.87 | 1.03 | 2.79 | 4.86 | 5.84 | 1.69 | 0.78 | 3.12 | 3.42 | 0.0598 | 3.82 | 1.31 | 3.81
GATACAGGGTCAGGGCCAGAGTACGCGTATTGAT | 4.33 | 2.61 | -0.233 | 2.53 | -0.183 | 4.46 | 3.86 | 3.63 | 0.972 | 2.36 | 1.35 | 2.69 | -0.0398 | -0.619 | 1.64 | 2.28 | 0.125 | 3.24 | 0.471 | 3.82
AGAACGAGGGCAATGAGTTGATCGCACGGGTGGC | 0.0662 | 0.0988 | -0.712 | -0.452 | -0.58 | 1.33 | 1.16 | 0.618 | -0.283 | 0.0795 | 2.79 | 2.63 | 0.67 | 0.015 | -0.315 | 1.75 | 5.1 | 0.134 | -0.671 | 2
CGTCCAAGGTCAACGTCAGTGAAAGAGACTCGAA | 7.13 | 5.39 | 0.128 | 4.19 | 0.597 | 5.64 | 5.37 | 5.51 | 1.61 | 4.17 | 3.75 | 3.71 | 0.344 | -0.9 | 2.39 | 3.66 | 0.793 | 4.09 | 1.2 | 5.37
CGTCCAAGGTAATAGGAGGTCAGTGAAGACAGAT | 1.29 | 5.47 | 3.58 | 2.99 | -0.518 | 2.14 | 0.506 | 0.791 | -0.301 | 0.264 | 0.553 | 1.63 | 0.188 | -0.16 | 1.61 | 2.8 | 0.938 | 2.15 | 1.12 | 2.23
ATCGAAAGGTCGAAGGTGATTATACCCACCCGAA | 4.31 | 3.69 | 0.425 | 2.92 | 0.626 | 4.48 | 4.21 | 4.47 | 2.33 | 3.99 | 0.155 | 2 | 1.25 | 0.935 | 1.86 | 2.89 | 0.393 | 4.03 | 0.957 | 3.5
TCGAGTAGGTTACCAATGGGGCATTCGGCTTTCT | -0.107 | 1.22 | -0.464 | 0.357 | -0.96 | 0.808 | 0.00688 | 0.931 | 0.855 | 0.717 | 3.25 | 2.7 | -1.22 | -1.07 | 0.209 | -0.187 | -0.566 | 0.111 | -1.05 | 0.768
CTCGAAAGGTCGGTTGAGGGGAGTATACGGATAA | 2.57 | 1.35 | -0.151 | 1.35 | 0.377 | 2.39 | 0.359 | 0.861 | -0.0851 | 0.567 | -0.0517 | 0.459 | 0.19 | 0.356 | 0.859 | 1.51 | -0.0252 | 1.79 | -0.0195 | 3.02
